Data taken from a collection of fitness landscapes (doi:10.1038/s41467-024-54723-y).
In all, about 18,000 sequences were measured (“TetR repression strength (sort-seq, GFP reporter)”: median about 0.23, highest 2% from about 0.68 on). For the sample, the highest values were picked, then their nearest neighbours and some sequences at random.

Target: TetR (class B, Tn10) (UniProt P04483)
Test: TetR repression strength (sort-seq, GFP reporter) (relative to tetO2 = 1); higher = stronger repression
Conditions: E. coli
Procedure, shortened: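 In LB with 50 µg/mL chloramphenicol, E. coli SIG10-MAX holding a low-copy library with eight randomized operator positions between a constitutive promoter and sfGFP, plus constitutive TetR, grew for 5 h at 37 °C. FACS then sorted 10^6 cells into 13 fluorescence bins for Illumina sequencing of each bin. Repression strength equals the top bin index plus one less the read-weighted mean bin, normalized to the unaltered operator. Values from three independent transformations were averaged when reads were ≥30 in every replicate and the CV was ≤0.5.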

Sequence of TetR (class B, Tn10) (P04483 whole entry): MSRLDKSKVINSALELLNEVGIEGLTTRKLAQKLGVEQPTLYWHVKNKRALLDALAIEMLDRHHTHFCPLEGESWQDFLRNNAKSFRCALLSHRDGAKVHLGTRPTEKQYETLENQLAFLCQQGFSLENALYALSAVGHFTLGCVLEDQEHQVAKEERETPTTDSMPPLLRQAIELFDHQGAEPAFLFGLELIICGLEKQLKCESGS

**Q.** Which TetR repression strength does the source give for TCCCCGCGAGTAGGAGAGA here?
**A.** Its TetR repression strength is 0.405.

**Q.** How did the TetR repression strength turn out when TCCCGGCCAGTCAAAGAGA was run?
**A.** The TetR repression strength was 0.406.

**Q.** TCCCCGTTAGTTTTGGAGA was tested. Which TetR repression strength did it give?
**A.** The TetR repression strength was 0.104.

**Q.** TCCCAGGCAGTTGAAGAGA was tested. Which TetR repression strength did it give?
**A.** Its TetR repression strength is 0.182.

**Q.** How did the TetR repression strength turn out when TCCCGGCAAGTTTTTGAGA was run?
**A.** The TetR repression strength was 0.238.

**Q.** How did the TetR repression strength turn out when TCCCTCCGAGTAGGCGAGA was run?
**A.** Its TetR repression strength is 0.745.

**Q.** For TCCCGATGAGTATGTGAGA, which TetR repression strength is on record?
**A.** The TetR repression strength was 0.366.

**Q.** With TCCCCGCCAGTCCAGGAGA as the sequence, how does the TetR repression strength read?
**A.** Its TetR repression strength is 0.104.

**Q.** For TCCCGTGAAGTACGCGAGA, which TetR repression strength is on record?
**A.** Its TetR repression strength is 0.217.

**Q.** With TCCCGACAAGTAGCTGAGA as the sequence, how does the TetR repression strength read?
**A.** The TetR repression strength was 0.187.

**Q.** How did the TetR repression strength turn out when TCCCACATAGTTTAAGAGA was run?
**A.** Its TetR repression strength is 0.187.

**Q.** For TCCCTTGGAGTTAGGGAGA, which TetR repression strength is on record?
**A.** Its TetR repression strength is 0.2.

**Q.** With TCCCACAGAGTATGTGAGA as the sequence, how does the TetR repression strength read?
**A.** The TetR repression strength was 1.24.

**Q.** With TCCCAGCTAGTGATTGAGA as the sequence, how does the TetR repression strength read?
**A.** Its TetR repression strength is 0.306.

**Q.** How did the TetR repression strength turn out when TCCCTCTAAGTTGATGAGA was run?
**A.** The TetR repression strength was 0.795.

**Q.** TCCCGGTTAGTATGCGAGA was tested. Which TetR repression strength did it give?
**A.** Its TetR repression strength is 0.19.

**Q.** For TCCCTCCGAGTCATCGAGA, which TetR repression strength is on record?
**A.** Its TetR repression strength is 0.264.

**Q.** TCCCGGTCAGTGGCCGAGA was tested. Which TetR repression strength did it give?
**A.** Its TetR repression strength is 0.523.

**Q.** With TCCCTTCTAGTTCTGGAGA as the sequence, how does the TetR repression strength read?
**A.** The TetR repression strength was 0.402.

**Q.** How did the TetR repression strength turn out when TCCCTATGAGTACCAGAGA was run?
**A.** The TetR repression strength was 0.857.

**Q.** With TCCCTAAGAGTACCAGAGA as the sequence, how does the TetR repression strength read?
**A.** Its TetR repression strength is 0.429.

**Q.** Which TetR repression strength does the source give for TCCCGTCGAGTGCCGGAGA here?
**A.** The TetR repression strength was 0.363.

**Q.** TCCCTGTCAGTTATAGAGA was tested. Which TetR repression strength did it give?
**A.** The TetR repression strength was 0.649.

**Q.** Which TetR repression strength does the source give for TCCCTGATAGTTTGAGAGA here?
**A.** Its TetR repression strength is 0.382.

**Q.** For TCCCTAACAGTGGTAGAGA, which TetR repression strength is on record?
**A.** Its TetR repression strength is 0.415.

**Q.** Which TetR repression strength does the source give for TCCCCCAAAGTGAAGGAGA here?
**A.** Its TetR repression strength is 0.104.

**Q.** For TCCCTATAAGTTATAGAGA, which TetR repression strength is on record?
**A.** The TetR repression strength was 0.651.

**Q.** Which TetR repression strength does the source give for TCCCGTAGAGTAATGGAGA here?
**A.** Its TetR repression strength is 0.344.

**Q.** With TCCCGATCAGTTAGGGAGA as the sequence, how does the TetR repression strength read?
**A.** Its TetR repression strength is 0.313.

**Q.** How did the TetR repression strength turn out when TCCCAGTCAGTCGGGGAGA was run?
**A.** Its TetR repression strength is 0.776.

**Q.** How did the TetR repression strength turn out when TCCCAGGCAGTGGGGGAGA was run?
**A.** Its TetR repression strength is 0.193.

**Q.** For TCCCTCTGAGTGGGTGAGA, which TetR repression strength is on record?
**A.** Its TetR repression strength is 0.195.

**Q.** Which TetR repression strength does the source give for TCCCTATCAGTGAGTGAGA here?
**A.** The TetR repression strength was 0.79.

**Q.** TCCCCTCGAGTGCCGGAGA was tested. Which TetR repression strength did it give?
**A.** The TetR repression strength was 0.442.

**Q.** TCCCGATAAGTGGCTGAGA was tested. Which TetR repression strength did it give?
**A.** Its TetR repression strength is 0.523.

**Q.** Which TetR repression strength does the source give for TCCCACCAAGTAGGAGAGA here?
**A.** Its TetR repression strength is 0.285.

**Q.** With TCCCTGGCAGTTTTTGAGA as the sequence, how does the TetR repression strength read?
**A.** The TetR repression strength was 0.196.

**Q.** For TCCCACGTAGTGCAAGAGA, which TetR repression strength is on record?
**A.** Its TetR repression strength is 0.62.

**Q.** How did the TetR repression strength turn out when TCCCAGGAAGTGATTGAGA was run?
**A.** The TetR repression strength was 0.266.

**Q.** How did the TetR repression strength turn out when TCCCGTCGAGTTAAGGAGA was run?
**A.** The TetR repression strength was 0.815.

**Q.** With TCCCTGGGAGTTAGTGAGA as the sequence, how does the TetR repression strength read?
**A.** The TetR repression strength was 0.146.

**Q.** TCCCCTCTAGTACGTGAGA was tested. Which TetR repression strength did it give?
**A.** Its TetR repression strength is 0.207.

**Q.** TCCCTTGGAGTAGGGGAGA was tested. Which TetR repression strength did it give?
**A.** The TetR repression strength was 0.274.

**Q.** TCCCAGATAGTCGCGGAGA was tested. Which TetR repression strength did it give?
**A.** Its TetR repression strength is 0.108.

**Q.** For TCCCCATCAGTGGTAGAGA, which TetR repression strength is on record?
**A.** The TetR repression strength was 0.417.

**Q.** With TCCCCAAAAGTAGATGAGA as the sequence, how does the TetR repression strength read?
**A.** The TetR repression strength was 0.081.

**Q.** How did the TetR repression strength turn out when TCCCGGCTAGTACGGGAGA was run?
**A.** The TetR repression strength was 0.244.

**Q.** With TCCCAGTAAGTGTCGGAGA as the sequence, how does the TetR repression strength read?
**A.** Its TetR repression strength is 0.811.

**Q.** With TCCCCCCAAGTCGGCGAGA as the sequence, how does the TetR repression strength read?
**A.** The TetR repression strength was 0.00669.

**Q.** With TCCCAAGGAGTCGGCGAGA as the sequence, how does the TetR repression strength read?
**A.** Its TetR repression strength is 0.743.

**Q.** How did the TetR repression strength turn out when TCCCCGTGAGTCAGGGAGA was run?
**A.** Its TetR repression strength is 0.152.

**Q.** For TCCCGGCGAGTAGACGAGA, which TetR repression strength is on record?
**A.** The TetR repression strength was 1.03.

**Q.** For TCCCAACTAGTCGACGAGA, which TetR repression strength is on record?
**A.** Its TetR repression strength is 0.701.

**Q.** With TCCCGTTAAGTGCGAGAGA as the sequence, how does the TetR repression strength read?
**A.** The TetR repression strength was 0.109.

**Q.** TCCCATCGAGTCTGAGAGA was tested. Which TetR repression strength did it give?
**A.** Its TetR repression strength is 0.218.

**Q.** TCCCGTTCAGTTGCTGAGA was tested. Which TetR repression strength did it give?
**A.** Its TetR repression strength is 0.512.

**Q.** How did the TetR repression strength turn out when TCCCGCTAAGTAGGCGAGA was run?
**A.** The TetR repression strength was 0.0386.

**Q.** Which TetR repression strength does the source give for TCCCTCTAAGTTAGTGAGA here?
**A.** Its TetR repression strength is 0.241.

**Q.** With TCCCCGACAGTGACTGAGA as the sequence, how does the TetR repression strength read?
**A.** Its TetR repression strength is 0.207.
